Test results from PubChem BioAssay.
Calls of active or inactive are those of the source. Unless noted, the rule behind the calls is not given here.

Key:
[1] = compounds binding Alexa647 anti-His antibody – biochemical, small-molecule microarray, 635 nm fluorescence, artefact control for SMM control protein annotation, primary screen (AID 1128); conditions: higher = more signal;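 note: score merges feature fluorescence with signal-to-noise for each printed compound spot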
[2] = test system: Human papillomavirus type 1a E7 protein (residues 1-88); test: HPV1a E7 small-molecule binders, primary screen, biochemical, small-molecule microarray, residues 1-88, 635 nm (AID 1129); conditions: small-molecule microarray binding, fluorescence 635 nm; higher = more signal
[3] = target: Focal adhesion kinase 1 (Homo sapiens) (UniProt Q05397); test: PTK2 protein binding on printed compound slides – biochemical, small-molecule microarray, 635/667 nm fluorescence, BSA, DTT, primary screen (AID 1130); conditions: 635 nm fluorescence, higher = more signal;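 note: composite of spot emission at 667 nm and signal to noise over triplicate slides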
[4] = test system: Fibrinogen (Alexa647-labelled); test: Alexa647-fibrinogen binding to printed small molecules – biochemical, small-molecule microarray, 635/667 nm fluorescence, artefact control for SMM control-protein annotation, profiling panel (AID 1131); conditions: fibrinogen-A647 binding fluorescence, higher = more signal;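 note: z-score merges 667 nm fluorescence with per-spot signal-to-noise over triplicate slides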
[5] = target: Follistatin (Homo sapiens) (UniProt P19883); test: FST protein binding to printed compounds – biochemical, small-molecule microarray, 635/667 nm fluorescence, primary screen (AID 1132); conditions: 635 nm fluorescence, higher = more signal
[6] = target: Fibroblast growth factor 2 (Homo sapiens) (UniProt P09038); test: basic fibroblast growth factor binding to printed compounds – biochemical, small-molecule microarray, 635/667 nm fluorescence, primary screen (AID 1133); conditions: FGF2, fluorescence 635/667, higher = more signal
[7] = JC-1 mitochondrial potential readout, lung cancer cells – cell-based, A549, JC-1 fluorescence, basal, 24 h, 100 nL, profiling panel (AID 1138); conditions: higher = more signal;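 note: A549 lung adenocarcinoma cells under basal conditions with no added stimulus; test concentration not given here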
[8] = test system: Lefty1; test: Lefty1 protein binding to printed compounds – biochemical, small-molecule microarray, 635/667 nm fluorescence, primary screen (AID 1139); conditions: fluorescence 635/667, higher = more signal
[9] = test system: wheat germ agglutinin (Triticum aestivum), Alexa647-labelled; test: Alexa647-WGA lectin binding to printed small molecules – biochemical, small-molecule microarray, 635/667 nm fluorescence, artefact control for SMM control-protein annotation, profiling panel (AID 1140); conditions: WGA-A647 binding, 635 nm fluorescence, higher = more signal;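 note: score merges 667 nm feature emission with signal to noise over triplicate slides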
[10] = target: Luciferin 4-monooxygenase (Photinus pyralis) (UniProt P08659); test: inhibition of purified Photinus pyralis luciferase – biochemical, luminescence, purified enzyme, 2006 set, primary screen (AID 1141); conditions: purified firefly luciferase, SteadyGlo luminescence, 30 min; higher = more signal, called active from +8 up or from −8 down;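 note: cell-free assay with purified firefly luciferase at 100 ng per well in PBS; test concentration not given here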
[11] = test system: Wnt5a (protein binding on small-molecule microarray); test: small molecules binding Wnt5a protein – biophysical, small-molecule microarray, 635/667 nm fluorescence, primary screen (AID 1142); conditions: 635 nm fluorescence, higher = more signal;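 note: fluorescence read at 667 nm with signal to noise per printed feature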
[12] = ATP-based viability of Huh7 replicon cells – cell-based, CellTiter-Glo luminescence, basal, 48 h, cytotoxicity control for HCV replication inhibitor project, primary screen (AID 1143); conditions: higher = more signal, called active from +8 up or from −8 down;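 note: Huh7 hepatoma cells carrying a hepatitis C replication reporter with no stimulus; test concentration not given here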
[13] = Pseudomonas biofilm growth suppression – PAO1 strain, BacTiter-Glo luminescence, LB-PBS, primary screen (AID 1144); conditions: P. aeruginosa PAO1 biofilm, 12 h, higher = more signal
[14] = basal CRE-LacZ reporter activity in PC12 – cell-based, unstimulated, primary screen (AID 1145); conditions: no forskolin, luminescence, 4.5 h, higher = more signal, called active from +8 up or from −8 down
[15] = forskolin-driven CRE-LacZ activity in PC12 – cell-based, CRE-LacZ reporter, forskolin-stimulated, primary screen (AID 1146); conditions: luminescence, 4.5 h, higher = more signal, called active from +8 up or from −8 down;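 note: PC12 cells with 6xCRE LacZ reporter stimulated by forskolin 10 µM; beta-galactosidase reporter signal reflecting CREB driven transcription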
[16] = target: Streptavidin (Streptomyces avidinii) (UniProt P22629); test: compounds binding control protein streptavidin – biophysical, small-molecule microarray, 635/667 nm fluorescence, artefact control for SMM compound annotation, primary screen (AID 1147); conditions: higher = more signal;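 note: signal reflects streptavidin binding to arrayed compounds as a control protein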
[17] = probe aInhba binding on compound microarray – biochemical, small-molecule microarray, 635/667 nm fluorescence, primary screen (AID 1148); conditions: higher = more signal;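 note: score merges 667nm spot fluorescence with signal-to-noise for antibody binding to printed compounds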
[18] = target: Torsin-1A (Homo sapiens) (UniProt O14656); test: TOR1A wild-type binding on microarray – cell lysate, small-molecule microarray, lysate, 635/667 nm, primary screen (AID 1149); conditions: COS7 hTOR1A-WT lysate, 635 nm fluorescence, higher = more signal
[19] = target: Torsin-1A (Homo sapiens) (UniProt O14656); test: torsin A mutant lysate binding on microarrays – cell lysate, small-molecule microarray, COS7 lysate, 635/667 nm fluorescence, primary screen (AID 1150); conditions: COS7 hTOR1A mutant lysate, 635 nm fluorescence, higher = more signal;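 note: score pools 667 nm emission and signal to noise measuring lysate protein binding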
[20] = test system: Sonic hedgehog protein (Shh); test: Sonic hedgehog microarray binding compounds – biochemical, small-molecule microarray, 635/667 nm fluorescence, primary screen (AID 1151); conditions: 635 nm fluorescence, higher = more signal;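 note: Shh protein binding to compounds spotted on small-molecule microarray slides; score combines spot fluorescence intensity with signal-to-noise across triplicate slides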

Chain of Follistatin (Homo sapiens) (P19883 whole entry, looked up): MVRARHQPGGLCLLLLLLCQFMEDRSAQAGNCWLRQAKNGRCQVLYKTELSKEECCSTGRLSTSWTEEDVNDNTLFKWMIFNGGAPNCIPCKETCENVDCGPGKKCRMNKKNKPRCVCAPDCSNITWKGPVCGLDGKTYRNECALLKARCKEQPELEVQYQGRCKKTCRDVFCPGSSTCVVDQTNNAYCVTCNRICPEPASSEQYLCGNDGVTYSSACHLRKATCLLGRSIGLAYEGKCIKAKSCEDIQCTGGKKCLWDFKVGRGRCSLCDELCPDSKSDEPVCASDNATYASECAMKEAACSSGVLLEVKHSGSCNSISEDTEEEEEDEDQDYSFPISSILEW
Chain of Streptavidin (Streptomyces avidinii) (P22629 whole entry, looked up): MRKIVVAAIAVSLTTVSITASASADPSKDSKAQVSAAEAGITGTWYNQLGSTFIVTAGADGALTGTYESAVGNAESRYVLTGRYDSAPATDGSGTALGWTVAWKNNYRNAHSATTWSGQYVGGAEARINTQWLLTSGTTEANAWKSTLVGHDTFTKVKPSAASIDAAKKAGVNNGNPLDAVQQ
Chain of Focal adhesion kinase 1 (Homo sapiens) (Q05397 whole entry, looked up): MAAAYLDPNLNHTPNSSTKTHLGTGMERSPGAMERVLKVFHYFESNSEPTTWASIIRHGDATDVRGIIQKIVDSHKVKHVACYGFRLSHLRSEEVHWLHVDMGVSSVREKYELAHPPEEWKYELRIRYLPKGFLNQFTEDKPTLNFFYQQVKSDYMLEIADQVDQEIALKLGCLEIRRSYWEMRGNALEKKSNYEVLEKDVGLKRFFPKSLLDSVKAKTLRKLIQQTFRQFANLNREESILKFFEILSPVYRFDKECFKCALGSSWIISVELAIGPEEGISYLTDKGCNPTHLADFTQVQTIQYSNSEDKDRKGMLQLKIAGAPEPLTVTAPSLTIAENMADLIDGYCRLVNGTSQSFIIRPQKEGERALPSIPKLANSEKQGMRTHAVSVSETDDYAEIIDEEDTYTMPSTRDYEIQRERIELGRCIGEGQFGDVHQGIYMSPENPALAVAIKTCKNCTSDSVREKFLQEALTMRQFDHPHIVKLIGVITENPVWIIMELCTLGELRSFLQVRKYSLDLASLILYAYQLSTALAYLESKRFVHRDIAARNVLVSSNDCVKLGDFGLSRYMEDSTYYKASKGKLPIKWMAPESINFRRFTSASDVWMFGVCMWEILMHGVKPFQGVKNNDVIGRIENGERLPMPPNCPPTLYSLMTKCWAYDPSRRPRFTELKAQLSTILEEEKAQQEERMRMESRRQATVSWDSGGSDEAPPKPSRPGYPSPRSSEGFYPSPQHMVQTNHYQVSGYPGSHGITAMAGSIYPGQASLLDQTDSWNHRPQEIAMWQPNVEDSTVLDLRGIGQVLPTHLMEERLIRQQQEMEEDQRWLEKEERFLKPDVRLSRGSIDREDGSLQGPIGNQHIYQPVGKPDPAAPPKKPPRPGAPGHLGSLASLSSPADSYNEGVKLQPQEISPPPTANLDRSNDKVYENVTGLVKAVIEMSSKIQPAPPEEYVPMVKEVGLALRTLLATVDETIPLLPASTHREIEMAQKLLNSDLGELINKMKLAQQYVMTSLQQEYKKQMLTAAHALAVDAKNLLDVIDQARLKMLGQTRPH
Chain of Luciferin 4-monooxygenase (Photinus pyralis) (P08659 whole entry, looked up): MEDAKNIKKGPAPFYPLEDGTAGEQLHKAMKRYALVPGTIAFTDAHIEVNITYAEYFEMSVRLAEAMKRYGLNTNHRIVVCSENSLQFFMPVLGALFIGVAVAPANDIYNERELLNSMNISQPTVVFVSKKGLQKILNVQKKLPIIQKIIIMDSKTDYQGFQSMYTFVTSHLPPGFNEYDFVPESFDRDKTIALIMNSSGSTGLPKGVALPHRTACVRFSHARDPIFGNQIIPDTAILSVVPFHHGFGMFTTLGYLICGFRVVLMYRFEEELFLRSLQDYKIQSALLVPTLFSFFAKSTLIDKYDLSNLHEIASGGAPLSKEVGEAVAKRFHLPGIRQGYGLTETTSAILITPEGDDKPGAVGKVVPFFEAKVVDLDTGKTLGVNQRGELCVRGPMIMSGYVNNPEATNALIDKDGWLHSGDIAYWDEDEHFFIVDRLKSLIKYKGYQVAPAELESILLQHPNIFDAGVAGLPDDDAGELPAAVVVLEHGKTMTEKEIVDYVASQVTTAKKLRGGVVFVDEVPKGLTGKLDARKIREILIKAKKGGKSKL
Chain of Torsin-1A (Homo sapiens) (O14656 whole entry, looked up): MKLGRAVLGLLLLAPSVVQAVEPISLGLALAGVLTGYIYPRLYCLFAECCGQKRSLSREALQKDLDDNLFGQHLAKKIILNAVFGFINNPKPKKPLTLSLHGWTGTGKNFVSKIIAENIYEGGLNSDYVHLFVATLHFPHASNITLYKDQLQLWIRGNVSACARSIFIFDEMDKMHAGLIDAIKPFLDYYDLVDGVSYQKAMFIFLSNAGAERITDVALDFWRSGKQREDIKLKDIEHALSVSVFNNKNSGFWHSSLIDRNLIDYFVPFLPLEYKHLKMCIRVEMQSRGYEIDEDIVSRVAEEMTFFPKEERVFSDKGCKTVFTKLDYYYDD
Chain of Fibroblast growth factor 2 (Homo sapiens) (P09038 whole entry, looked up): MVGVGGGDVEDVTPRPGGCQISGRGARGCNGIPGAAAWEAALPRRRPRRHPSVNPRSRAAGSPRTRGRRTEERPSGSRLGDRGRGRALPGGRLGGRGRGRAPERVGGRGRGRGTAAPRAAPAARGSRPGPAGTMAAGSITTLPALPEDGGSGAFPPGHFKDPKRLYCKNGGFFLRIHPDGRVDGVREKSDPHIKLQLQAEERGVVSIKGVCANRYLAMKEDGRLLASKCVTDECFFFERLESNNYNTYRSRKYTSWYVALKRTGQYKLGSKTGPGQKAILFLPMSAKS

Compound | composite z-score [1] | composite z-score [2] | composite z-score [3] | composite z-score [4] | composite z-score [5] | composite z-score [6] | z-score [7] | composite z-score [8] | composite z-score [9] | z-score [10] | composite z-score [11] | z-score [12] | z-score [13] | z-score [14] | z-score [15] | composite z-score [16] | composite z-score [17] | composite z-score [18] | composite z-score [19] | composite z-score [20]
CCOC(=O)CCN1C(=O)[C@H]2[C@H]3[C@H](O)[C@H](O)CC(=NOCC=C(C)CCC=C(C)C)[C@@H]3CC[C@H]2C1=O | -0.34 | 0.741 | -0.115 | 0.7 | 0.696 | 0.884 | 0.0237 | 0.537 | 0.132 | 0.597 (inactive) | 0.377 | 0.16 (inactive) | 0.0232 (inactive) | 0.875 (inactive) | 0.427 (inactive) | 0.111 | 0.0756 | 0.957 | 0.588 | 1.02
O=C1[C@H]2[C@H]3[C@H](O)[C@H](O)CC(=NOC[C@@H](O)COCc4ccco4)[C@@H]3CC[C@H]2C(=O)N1C1CCCCC1 | 0.0182 | -0.244 | -0.569 | -0.811 | 1.22 | 1.37 | -0.144 | 1.58 | -0.284 | 0.0055 (inactive) | 0.124 | -0.234 (inactive) | 0.321 (inactive) | 3.23 (inactive) | 0.148 (inactive) | -0.256 | -0.195 | 3.38 | 1.25 | 1.94
CCN1C(=O)[C@H]2[C@H]3[C@H](O)[C@H](O)CC(=NOCC(C)C)[C@H]3CC[C@H]2C1=O | 0.341 | 0.551 | -0.0956 | -0.326 | 0.818 | 0.4 | -0.087 | 0.717 | -0.312 | 0.404 (inactive) | -0.0772 | 0.306 (inactive) | 0.138 (inactive) | -0.202 (inactive) | 0.13 (inactive) | 0.342 | -0.0774 | -0.284 | 0.303 | 0.599
COC(=O)[C@@H]1CC[C@H](C)[C@@H](c2ccc(Br)cc2)N1 | 0.426 | -1.3 | 1.38 | 0.102 | -0.291 | -0.21 | 0.0492 | -0.04 | -0.197 | -0.464 (inactive) | 0.224 | 0.336 (inactive) | -0.984 (inactive) | 0.372 (inactive) | -0.257 (inactive) | 0.0708 | 0.0705 | 0.387 | 0.0795 | -0.0173
CC(CCN1CCc2nc(-c3ccccc3)c(-c3ccccc3)cc2C1)=NO[C@@H](C)c1cc(-c2c(C)cc(C)cc2C)no1 | 0.962 | -0.444 | -0.228 | 0.496 | -0.289 | -0.44 | 0.281 | -0.0591 | 0.493 | 0.618 (inactive) | -0.405 | -2.58 (inactive) | -0.832 (inactive) | 2.71 (inactive) | -0.426 (inactive) | 2.15 | -0.159 | 0.199 | 0.153 | -0.387
